This is an account of results in PubChem BioAssay (NCI).

The panel holds about 83,000 compounds, 20% with a hit somewhere; the sample as a whole holds those more often.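 Treatment: one concentration, 48 hours, 96-well format. Scoring: percent growth, with anything below 10 considered active.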 Values without a mark were called inactive. The source made the active and inactive calls.

Holding throughout (assay): NCI-60 one-dose screen, 48 h (100 = growth as untreated, 0 = no growth, -100 = all killed)
One assay deals with HCT-15 colon. As to conditions: 10 µM unless noted.
The test system of the next assay is HT29 colon. As to conditions: 10 µM unless noted.
The subject of the next assay is SNB-75 CNS. As to conditions: 10 µM unless noted.
For another assay, the system named is SNB-19 CNS. As to conditions: 10 µM unless noted.
Another assay has as its system U251 CNS. Particulars: 10 µM unless noted.
Another assay has as its system PC-3 prostate. As to conditions: 10 µM unless noted.
In a further assay the test system is SK-MEL-5 melanoma. As to conditions: 10 µM unless noted.
In the next assay the test system is UACC-62 melanoma. Particulars: 10 µM unless noted.
The next assay concerns LOX IMVI melanoma. Particulars: 10 µM unless noted.
The test system of another assay is SK-MEL-28 melanoma. Particulars: 10 µM unless noted.
A further assay concerns SK-MEL-2 melanoma. As to conditions: 10 µM unless noted.
Another assay deals with EKVX NSCLC. Particulars: 10 µM unless noted.
Another assay relates to SN12C renal. Particulars: 10 µM unless noted.
A further assay deals with UO-31 renal. As to conditions: 10 µM unless noted.
The next assay relates to TK-10 renal. As to conditions: 10 µM unless noted.
Another assay relates to ACHN renal. Particulars: 10 µM unless noted.
The next assay concerns CAKI-1 renal. Particulars: 10 µM.
The test system of the next assay is A498 renal. Particulars: 10 µM unless noted.
For the next assay, the system named is CCRF-CEM leukemia. As to conditions: 10 µM unless noted.
The test system of another assay is MOLT-4 leukemia. As to conditions: 10 µM unless noted.

On to `O=S(=O)(Nc1ccc(I)c(Cl)c1)c1ccc(-c2cnc(C3CC3)o2)cc1`, for which the growth was 27.8% with HCT-15 colon; 8.12% (active) in the assay on HT29 colon; -13% (active) in the assay on SNB-75 CNS; 42.7% in the assay on SNB-19 CNS; 31% with U251 CNS; 20.4% in the assay on PC-3 prostate. Also, the growth in the assay with SK-MEL-5 melanoma is 16.8%; in the assay with UACC-62 melanoma, 31.2%; in the assay with LOX IMVI melanoma, 36.1%; in the assay on SK-MEL-28 melanoma, 59.7%; with SK-MEL-2 melanoma, 43.7%; with EKVX NSCLC, 42.5%. Also, the growth is 42.9% in the assay on SN12C renal; 51.7% in the assay on UO-31 renal; 53.3% in the assay with TK-10 renal; 41.5% in the assay on ACHN renal; 6.99% (active) in the assay with CAKI-1 renal; 2.08% (active) with A498 renal. Besides, the growth with CCRF-CEM leukemia is 14.1%; with MOLT-4 leukemia, 29.2%.

As for `O=C(/C=C/c1cccc(O)c1)c1ccc(O)cc1`, the growth in the assay with HCT-15 colon is 49.6%; in the assay with HT29 colon it was 80.7%; in the assay with SNB-75 CNS, 103%; in the assay with SNB-19 CNS, 74.9%; in the assay on U251 CNS, 43.3%; in the assay with PC-3 prostate, 65.3%. For the same molecule, the growth in the assay on SK-MEL-5 melanoma is 96.9%; with UACC-62 melanoma, 80%; with LOX IMVI melanoma, 32.2%; with SK-MEL-28 melanoma it was 101%; in the assay with SK-MEL-2 melanoma, 107%; in the assay on EKVX NSCLC it was 98.4%. Further, the growth was 65.6% in the assay with SN12C renal; 72.6% in the assay with UO-31 renal; 98.3% in the assay on TK-10 renal; 75.1% in the assay with ACHN renal; 65.3% in the assay on CAKI-1 renal; 114% in the assay with A498 renal. Moreover, the growth in the assay with CCRF-CEM leukemia was 37%; in the assay on MOLT-4 leukemia, 91.7%.

For the molecule `CC(=O)Nc1ccc(NC(=O)Nc2cccc(-c3nc(-c4ccc(NC(=O)c5cccs5)cc4Cl)no3)c2)cc1C(F)(F)F`, the growth was 20.2% in the assay on HCT-15 colon; -36.4% (active) in the assay on HT29 colon; -73.2% (active) with SNB-75 CNS; -33.7% (active) in the assay with SNB-19 CNS; -57.4% (active) in the assay on U251 CNS; -64.5% (active) with PC-3 prostate. In addition, the growth is -77.8% (active) with SK-MEL-5 melanoma; -82.4% (active) in the assay with UACC-62 melanoma; -88% (active) in the assay on LOX IMVI melanoma; -90.1% (active) in the assay with SK-MEL-28 melanoma; -61.4% (active) with SK-MEL-2 melanoma; -35.9% (active) in the assay on EKVX NSCLC. Moreover, the growth was -64.5% (active) in the assay with SN12C renal; 14.4% in the assay on UO-31 renal; -32.7% (active) in the assay on TK-10 renal; 3.84% (active) in the assay with ACHN renal; -73.2% (active) in the assay on CAKI-1 renal; -87.9% (active) in the assay on A498 renal. The growth in the assay with CCRF-CEM leukemia is 6.64% (active); with MOLT-4 leukemia, -0.998% (active).

For the molecule `O=c1oc2ccc(-c3ccc(F)cc3F)cc2c(=O)n1-c1ccc(F)c(F)c1`, the growth in the assay with HCT-15 colon was 3.09% (active); in the assay with HT29 colon, 88.8%; in the assay with SNB-75 CNS, 14.9%; in the assay on SNB-19 CNS, 12.2%; with U251 CNS it was 11.9%; in the assay with PC-3 prostate, 13.3%. Besides, the growth with SK-MEL-5 melanoma was -77.4% (active); in the assay on UACC-62 melanoma it was -12.8% (active); in the assay on LOX IMVI melanoma, 17.8%; with SK-MEL-28 melanoma, 19.9%; with SK-MEL-2 melanoma it was -14.3% (active); with EKVX NSCLC, 9.2% (active). The growth in the assay on SN12C renal is 2.02% (active); in the assay with UO-31 renal, -12.4% (active); with TK-10 renal, 10.8%; in the assay on ACHN renal it was 2.6% (active); in the assay with CAKI-1 renal it was -15.4% (active); in the assay on A498 renal, -42.6% (active). The values for the growth in the assay with CCRF-CEM leukemia and in the assay on MOLT-4 leukemia were 16.4% and 6.43% (active), respectively.

Take `CCN(CC)c1ccc2cc(C(=O)NCCOCCOCCOCCn3cc(CCC(=O)Nc4ccc(C(=O)c5ccc(NC(=O)OC(C)(C)C)cc5)cc4)nn3)c(=O)oc2c1`: the growth in the assay on HCT-15 colon is 72.7%; in the assay on HT29 colon, 77.9%; in the assay on SNB-75 CNS, 94.6%; with SNB-19 CNS, 75.7%; in the assay with U251 CNS it was 69.8%; with PC-3 prostate, 39.4%. In addition, the growth was -17.2% (active) in the assay with SK-MEL-5 melanoma; 32.1% with UACC-62 melanoma; 26.7% in the assay with LOX IMVI melanoma; 82.6% with SK-MEL-28 melanoma; 67.6% in the assay on SK-MEL-2 melanoma; 73.5% in the assay on EKVX NSCLC. Moreover, the growth was 68.7% in the assay with SN12C renal; 62.5% with UO-31 renal; 95.6% with TK-10 renal; 84.1% in the assay with ACHN renal; 25.7% in the assay on CAKI-1 renal; 84.8% in the assay with A498 renal. Moreover, the growth with CCRF-CEM leukemia was 19%; in the assay on MOLT-4 leukemia, 21.4%.

Turning to `Cn1cc2c(c1)-c1c(sc3nc(-c4ccc(NC(=O)Nc5cc(C(C)(C)C)on5)cc4)cn13)CC2`, the growth in the assay on HCT-15 colon was 12.2%; in the assay on HT29 colon, 21.9%; in the assay with SNB-75 CNS, -1.5% (active); in the assay with SNB-19 CNS, 46.7%; in the assay on U251 CNS it was 24.3%; in the assay on PC-3 prostate, 38.7%. In addition, the growth was 63.1% in the assay on SK-MEL-5 melanoma; 87.7% with UACC-62 melanoma; 16.9% in the assay with LOX IMVI melanoma; 54.2% in the assay with SK-MEL-28 melanoma; 65.5% with SK-MEL-2 melanoma; 60.2% with EKVX NSCLC. Moreover, the growth with SN12C renal is 59.9%; in the assay on UO-31 renal, 18.2%; with TK-10 renal it was 95.4%; in the assay on ACHN renal it was 42.1%; in the assay on CAKI-1 renal, 28.1%; in the assay on A498 renal, 32.1%. Also, the growth was 28.2% with CCRF-CEM leukemia and 12% with MOLT-4 leukemia.

Consider `C#C[C@]1(O)CC[C@H]2[C@@H]3CC=C4c5sc(-c6ccccn6)nc5CC[C@]4(C)[C@H]3CC[C@@]21C`, for which the growth with HCT-15 colon was 68.9%; in the assay on HT29 colon it was 68.2%; with SNB-75 CNS, 37.4%; with SNB-19 CNS it was 72.4%; in the assay on U251 CNS, 51.1%; with PC-3 prostate, 51.9%. For the same molecule, the growth in the assay on SK-MEL-5 melanoma is 91%; in the assay with UACC-62 melanoma, 67.6%; in the assay on LOX IMVI melanoma it was 62.9%; in the assay with SK-MEL-28 melanoma, 44.3%; with SK-MEL-2 melanoma, 70.7%; with EKVX NSCLC, 77.7%. In addition, the growth is 87.2% in the assay on SN12C renal; 35.8% with UO-31 renal; 104% in the assay on TK-10 renal; 75.8% with ACHN renal; 87.7% in the assay with CAKI-1 renal; 70.6% in the assay on A498 renal. Besides, the growth was 37.5% with CCRF-CEM leukemia and 21.7% in the assay on MOLT-4 leukemia.

For the molecule `Cn1cc(-c2nn3cc(-c4ccncc4)nc3s2)c2cc(Cl)ccc21`, the growth in the assay on HCT-15 colon was 5.44% (active); in the assay on HT29 colon, 4.2% (active); in the assay on SNB-75 CNS, 88.6%; in the assay with SNB-19 CNS it was 83%; in the assay on U251 CNS, 56.6%; in the assay with PC-3 prostate, 14.6%. The growth was 55.7% in the assay on SK-MEL-5 melanoma; 54.5% in the assay on UACC-62 melanoma; 39.4% in the assay with LOX IMVI melanoma; 88.1% in the assay on SK-MEL-28 melanoma; 76% in the assay on SK-MEL-2 melanoma; 33.4% with EKVX NSCLC. In addition, the growth in the assay on SN12C renal is 61.2%; with UO-31 renal it was 43.4%; in the assay with TK-10 renal, 116%; in the assay on ACHN renal, 60.5%; in the assay with CAKI-1 renal, 51.3%; in the assay on A498 renal, 89.7%. The figures for the growth in the assay on CCRF-CEM leukemia and in the assay on MOLT-4 leukemia were 10.5% and 2.31% (active), respectively.
